High-throughput results as filed in PubChem BioAssay.
A selection: hits, their analogues and other compounds. The true share with any hit is near 2%.
B2AR ag – beta2AR agonists driving receptor internalization, primary screen, cell-based, FAP fluorogen, flow cytometry | Beta-2 adrenergic receptor (Homo sapiens), P07550 | Am2.2-beta2AR cells | response, % (no concentration beside the values) | 340,000 compounds, 0.43% hits | AID 504454, 2011;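 active = response above a set limit, near 3 SD of response in nonfluorescent compounds, cut at about 42% in these data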
TLR9-MyD88 inh – inhibitors of TLR9-MyD88 association in cells, primary screen, cell-based, CHO, BLA complementation, fluorescence. Toll-like receptor 9 (Homo sapiens) + Myeloid differentiation primary response protein …. CCF4 FRET ratio. inhibition, % at 4.98 µM. 340,000 compounds, 0.21% hits;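 active = inhibition above the mean over all tested compounds plus 3 SD, cut at about 21% in these data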;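 note: 0% = DMSO only wells and 100% = clavulanate BLA inhibitor control wells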
NOD2-RIPK2 inh – NOD2-RIPK2 binding disruptors in cells, primary screen, fluorescence, CHO cells, BLA complementation; Receptor-interacting serine/threonine-protein kinase 2 (Homo sapiens), O43353; CCF4 ratio; inhibition, % at 4.98 µM; 360,000 compounds, 0.38% hits; in the data active = inhibition above about 21%;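 note: 0% = vehicle only and 100% = reference blocker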
TLR4 MyD88 comp – inhibitors of TLR4-MyD88 association in cells, primary screen, cell-based, HeLa CL3-4, BLA complementation, FRET ratio; HeLa CL3-4 TLR4/MyD88 BLA complementation; inhibition, % at 8.4 µM; 200,000 compounds, 0.18% hits; AID 861, 2007; in the data active = inhibition above about 25%;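 note: 0% = vehicle and 100% = reference inhibitor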
Target sequence (O00206 whole entry, looked up): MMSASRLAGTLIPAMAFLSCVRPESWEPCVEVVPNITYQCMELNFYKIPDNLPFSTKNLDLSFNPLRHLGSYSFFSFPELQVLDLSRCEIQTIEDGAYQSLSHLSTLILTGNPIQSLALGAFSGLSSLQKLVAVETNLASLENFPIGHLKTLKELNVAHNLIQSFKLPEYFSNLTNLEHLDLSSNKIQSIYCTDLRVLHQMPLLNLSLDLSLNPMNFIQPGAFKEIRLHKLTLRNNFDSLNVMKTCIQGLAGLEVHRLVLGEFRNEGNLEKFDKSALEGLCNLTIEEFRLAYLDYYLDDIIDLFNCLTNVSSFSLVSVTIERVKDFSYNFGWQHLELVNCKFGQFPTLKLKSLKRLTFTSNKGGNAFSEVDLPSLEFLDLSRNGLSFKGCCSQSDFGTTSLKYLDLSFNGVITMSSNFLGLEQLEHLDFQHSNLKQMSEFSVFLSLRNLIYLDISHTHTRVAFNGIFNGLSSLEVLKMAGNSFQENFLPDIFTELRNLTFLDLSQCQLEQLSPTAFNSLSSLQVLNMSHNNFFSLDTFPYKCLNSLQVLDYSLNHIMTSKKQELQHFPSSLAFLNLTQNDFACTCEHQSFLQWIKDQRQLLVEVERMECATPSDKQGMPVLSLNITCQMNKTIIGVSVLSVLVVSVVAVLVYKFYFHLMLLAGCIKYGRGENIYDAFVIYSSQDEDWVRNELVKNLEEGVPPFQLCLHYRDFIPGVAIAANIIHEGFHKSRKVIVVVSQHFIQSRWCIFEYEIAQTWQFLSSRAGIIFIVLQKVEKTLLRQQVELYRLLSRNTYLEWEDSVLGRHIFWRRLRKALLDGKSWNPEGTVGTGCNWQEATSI
Target sequence (Q99836 whole entry, looked up): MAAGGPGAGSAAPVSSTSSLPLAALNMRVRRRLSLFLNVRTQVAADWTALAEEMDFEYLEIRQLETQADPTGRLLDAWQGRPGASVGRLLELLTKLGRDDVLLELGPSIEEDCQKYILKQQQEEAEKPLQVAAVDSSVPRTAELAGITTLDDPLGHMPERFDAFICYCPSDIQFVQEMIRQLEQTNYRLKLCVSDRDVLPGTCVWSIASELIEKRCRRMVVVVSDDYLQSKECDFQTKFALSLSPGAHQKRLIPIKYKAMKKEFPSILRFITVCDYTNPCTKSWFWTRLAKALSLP
Exocytosis inh – LAMP-1 surface exposure blockers, TALL-104 cells – cell-based, flow cytometry, MLPCN library, primary screen | TALL-104 LAMP-1 surface exposure; cells stimulated with thapsigargin and PMA | inhibition, % at 10 µM | 360,000 compounds, 0.66% hits | AID 651702, 2012;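 active = inhibition above about 55%, limit read from the data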
ABHD5-PLIN5 inh – ABHD5-PLIN5 interaction inhibitors, primary screen, cell lysate, split luciferase complementation, luminescence; Perilipin-5 (Homo sapiens) + 1-acylglycerol-3-phosphate O-acyltransferase ABHD5 (Homo …; Split G. princeps luciferase complementation, 4 h; inhibition, % at 4 µM; 360,000 compounds, 0.78% hits;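 active = inhibition above the mean inhibition across every tested compound plus 3 SD, cut at about 22% in these data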;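 note: 0% = DMSO only wells and the 100% control is not disclosed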
NOD2-RIPK2 conf – NOD2-RIPK2 binding disruptors, retest, confirmation, fluorescence, CHO cells, BLA complementation, triplicate; shares compounds with NOD2-RIPK2 inh; CCF4 FRET; inhibition, % at 4.98 µM; 1,200 compounds, 70% hits;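 active = mean inhibition across replicates above a set limit taken from the earlier primary screen, cut at about 21% in these data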;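 note: 0% = DMSO-only wells and the high end = clavulanate BLA-blocked wells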
NOD2 BLA counter – NOD2-RIPK2 counterscreen BLA reporter activity; shares compounds with NOD2-RIPK2 inh; CHO BLA reporter, CCF4 FRET ratio; inhibition, % at 4.98 µM; 1,200 compounds, 57% hits;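 active = mean inhibition above the low-control mean inhibition plus three low-control SD, cut at about 11% in these data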;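 note: 0% = DMSO only wells and 100% = clavulanate high control wells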
* marks the source's active call; other numbers are inactive results; · = no result given; + = active, no number.

SMILES	B2AR ag	TLR9-MyD88 inh	NOD2-RIPK2 inh	TLR4 MyD88 comp	Exocytosis inh	ABHD5-PLIN5 inh	NOD2-RIPK2 conf	NOD2 BLA counter
CN1OC[C@@H]2CN(S(=O)(=O)c3ccccc3)[C@H](c3ccccc3Br)C[C@@H]21	·	·	32.7*	·	-3.4	-10.6	-4.7	-4.6
O=C(N/N=C/c1[nH]c2ccccc2c1Cl)c1cccc(Br)c1	2.1	·	24.2*	·	7.1	-5.2	11.5	31.4*
CC1=C/C(=N\OS(=O)(=O)c2ccccc2)C(C)=CC1=O	20.4	11.8	53.6*	-0.8	99.1*	7.3	51.1*	13.5*
COC(=O)CNc1nc(-c2cccnc2)nc2ccccc12	-6.6	0.3	-12.7	-7.3	3.0	-2.5	·	·
CC(C)(C)NC(=S)N/N=C\c1ccc(-c2ccc([N+](=O)[O-])cc2)o1	-240.8	·	43.4*	·	-13.2	-2.5	81.3*	82.6*
O=C(NC1CC1)c1ccc(CSCc2ccccc2Cl)o1	-5.4	-2.1	-5.3	·	-2.5	5.0	·	·
Cc1cc([N+](=O)[O-])ccc1-c1ccc(/C=N/NC(=O)c2ccc(Br)o2)o1	8.5	1.2	40.4*	·	6.2	9.9	32.2*	47.9*
Cc1ccc2nc(N3CCN(C=O)CC3)nc(-c3ccccc3)c2c1	-1.8	19.2	25.5*	8.8	-5.0	-3.1	29.4*	38.0*
O=C(CSc1nc2ncc(Br)cc2[nH]1)c1ccc([N+](=O)[O-])cc1	5.0	-5.8	21.7*	4.0	4.7	-2.9	13.4	-4.9
Cc1cccc(NC2(C(=O)O)CCCC2)c1	-15.0	-3.2	-22.4	·	4.0	-9.7	·	·
CC(C)C[C@@H](CNCC(=O)[C@H](Cc1ccccc1)NC(=O)c1[nH]cnc1C(=O)N[C@@H](C)CN)NC(=O)c1nc[nH]c1C(=O)N[C@@H](C)C(=O)O	-0.2	-2.9	-4.3	·	-1.2	8.7	·	·
Cc1ccc(/C=C/C(=O)Nc2cccnc2)o1	1.2	-0.5	-1.0	-10.7	-0.6	21.1	·	·
CCCc1c(-c2ccc(F)cc2)ncn1Cc1ccccc1OC	·	·	0.0	·	2.7	-10.1	·	·
Cc1ccc(N2CCN(C(CCc3ccccc3)C(=O)Nc3c(C)cccc3C)CC2)cc1 (configuration not stated)	·	·	3.8	·	0.0	-6.8	·	·
CSCCC(c1nc2ccccc2[nH]1)n1c(=O)c(-c2cc3ccccc3[nH]2)nc2ccccc21 (configuration not stated)	·	·	40.0*	·	5.4	1.6	34.6*	59.4*
O=C1CCN2C=Nc3cccc4ccc1c2c34	0.2	16.0	22.7*	10.8	-3.3	-15.8	32.2*	38.1*
CS(=O)(=O)c1ccc(C(=O)OCC(=O)N2CCN(CCC3CCCCC3)CC2)cc1[N+](=O)[O-]	·	·	55.0*	·	-7.6	12.4	57.6*	8.6
CCOC(=O)C[n+]1ccc2c([nH]c3ccccc32)c1C	3.7	-4.8	38.3*	·	-6.3	0.3	3.5	-4.0
O=C(NCc1ccccc1)C(c1ccc(C(F)(F)F)cc1)n1c(=O)c(-c2cc3ccccc3[nH]2)nc2ccccc21 (configuration not stated)	·	·	48.9*	·	5.1	-11.9	47.4*	68.8*
CCOc1ccc(C(=O)/C=C/c2cn(CN3CCN(C)CC3)c3ccccc23)cc1	0.6	16.1	26.1*	14.8	-2.4	-5.0	23.7*	36.7*
COc1ccc(COc2cc(-c3cccc(OC)c3)nc3ccc(N)cc23)cc1	9.2	4.2	30.9*	-4.6	18.3	-7.2	11.5	14.8*
Cc1cc(OCCn2cc(/C(N)=N/O)c3ccccc32)ccc1Cl	6.7	4.3	23.1*	-15.3	6.3	1.7	10.6	7.5
CCNC(=O)NC(=O)C(C)N1C(=O)NC(c2ccccc2)(c2ccccc2)C1=O (configuration not stated)	1.8	-4.8	+	·	4.3	1.6	0.4	-1.6
CS(=O)(=O)N(CC(=O)NCCSCc1cccc(Cl)c1)c1ccc2c(c1)OCO2	2.0	-8.7	2.2	1.9	2.8	-1.3	·	·
COc1ccccc1C(=O)NCCC(=O)NCC(C)(C)N1CCOCC1	-5.8	2.4	-4.2	·	11.4	1.1	·	·
SMILES	B2AR ag	TLR9-MyD88 inh	NOD2-RIPK2 inh	TLR4 MyD88 comp	Exocytosis inh	ABHD5-PLIN5 inh	NOD2-RIPK2 conf	NOD2 BLA counter
COc1ccc(-n2nc(C#N)c(Cl)cc2=O)cc1	90.5*	·	49.0*	17.3	10.6	4.7	56.0*	8.0
CCOC(=O)c1ccc(NC(=O)Cn2nnc(-c3ccc(F)cc3)n2)cc1	18.0	2.4	-5.4	5.2	3.3	-5.1	·	·
COc1ccccc1CNC(=O)COC(=O)/C=C/c1ccc2ccccc2n1	-4.7	-1.9	-6.1	·	7.7	6.7	·	·
Cc1ccc(Cl)cc1-c1cc(C(=O)N2CCN(c3ccncc3)CC2)[nH]n1	·	·	6.6	·	1.3	1.4	·	·
Cc1ccc(Nc2nc(N)c([N+](=O)[O-])c(NCc3ccco3)n2)cc1	9.0	-3.7	25.1*	9.7	-5.6	-12.5	8.2	-1.6
CCN(CC)S(=O)(=O)c1cccc2cccnc12	-0.3	5.0	-0.3	-3.0	-1.0	-3.8	·	·
CC(=O)C1CCC2C3CCC4CC(=O)CCC4(C)C3C=CC12C (configuration not stated)	-2.0	-0.4	-9.3	·	-3.4	1.4	·	·
O=C1OCCN1C(=O)[C@H]1[C@H](c2ccccc2)C(c2cccc(Cl)c2)=NN1c1ccc(Br)cc1	-0.3	-5.5	30.7*	·	-0.1	-3.4	15.8	46.9*
Cc1ccc(NC(=O)C2(C)CCCN2C)cc1C (configuration not stated)	·	·	8.3	·	-2.1	4.1	·	·
Cc1ccnc(NC(=O)C2CCN(S(=O)(=O)c3cccc(C(F)(F)F)c3)CC2)c1	-5.2	-7.5	-5.3	·	14.0	-1.9	·	·
O=C1OCCN1C(=O)[C@H]1[C@H](c2ccc(F)cc2)C(c2cccc(Cl)c2)=NN1c1ccccc1	4.5	-5.1	28.1*	·	-1.0	-6.5	16.9	44.2*
O=c1c(-c2cc3ccccc3[nH]2)nc2ccccc2n1C(CCc1ccccc1)c1nc2ccccc2[nH]1 (configuration not stated)	·	·	38.4*	·	11.6	-10.4	36.0*	61.9*
